From PubChem BioAssay (EPA / NIEHS)
Active and inactive are the calls of the source. The calls were made as follows: active = hit-call score of the fitted dose curve at least 0.9, where 1 is the maximum; inactive = score below 0.9.

Read-out: Caspase-3 (Homo sapiens) (UniProt P42574)
Test: LTEA_HepaRG_CASP3: Life Technologies and Expression Analysis (LTEA) Assay for cysteine-aspartic acid protease (CASP3) using HepaRG (AID 2283477)
Settings: mRNA level, 48 h; actives raise or lower the signal
Description: LTEA_HepaRG is a cell based, multiplexed-readout assay that uses HepaRG, a human liver cell line, with measurements taken at 48 hours after chemical dosing on a 96-well plate.LTEA_HepaRG_CASP3 is one of 102 assay component(s) measured in the LTEA HepaRG cell culture assay. It is a marker of Cell proliferation, survival, death.Data from the assay component LTEA_HepaRG_CASP3 was analyzed into 1 endpoint. This assay endpoint, LTEA_HepaRG_CASP3, was analyzed with bidirectional fitting relative to DMSO as the negative control and baseline of activity. Using a type of inducible reporter, measures of mRNA induction for gain or loss-of-signal activity can be used to understand regulation of transcription factor activity. To generalize the intended target to other relatable targets, this assay endpoint is annotated to the protease intended target family, where the subfamily is cysteine protease.
A total of 1060 chemcials from the ToxCast library were tested in eight-point concentration-response experiments. Cell culture and cytotoxicity assays were conducted at Thermo Fisher Scientific's Custom Services facility (Madison, WI). A single lot of human HepaRG cells (Thermo Fisher Scientific, Frederick, MD) was used for the cell culture experiments. 96-well format collagen type I coated plates of human HepaRG cells were prepared using established methods. Briefly, cryopreserved HepaRG cells were thawed, plated at a density of approximately 100,000 cells/well in HepaRG Thaw, Plate, and General Purpose media (HPRG770, Thermo Fisher Scientific), and incubated for 48 hours. 0.5% DMSO was selected as vehicle control to balance the requisite need of DMSO in HepaRG cultures to maintain differentiation (for example, baseline metabolism, proportions of hepatocytes vs. cholangiocytes), while enabling further hepatic receptor pathway activation (for example, PXR and CAR) in response to chemical exposure. 48 hours after plating, the culture medium was replaced with HepaRG Serum-Free Incudtion Media. Cells were exposed to each test chemical in duplicate and maintained in CO2 incubators for another 48 hours. Chemical plates were thawed to room temperature and 200x concentrations of treatment groups were prepared. 8-point conentration-reponse curves were made with the highest exposure at 100 uM, followed by half-log dilutions, all in 0.5% DMSO. Each test plate contained variouse controls, induction positive controls (1mM phenobarbital), cytotoxicity positive controls ([…] aflatoxin B1), vehicle controls (0.5% DMSO), and total lysis controls (0.5% DMSO). Cell morphology images were taken using an Essen IncuCyte FLR automated microscope, with six 96-well plates imaged in about 24 minutes. Images were captured and exported and JPEG files. Spent culture media was transfered to black-well plates for the LDH assay, and remaining media was sorted at -80 C for later use. Cells were treated with RLT buffer and frozen until shipped for gene expression analysis. Total RNA was isolated from the cell suspension in 75 uL of Buffer RLT (Qiagen, Germantown, MD 20874) by Quintiles/Expression Analysis (Durham, NC) using a custom isolation procedure. Total RNA from each plate well was transferred to a preamplification plate. Fluidigm's 96.96 Dynamic ArrayTM (Fluidigm, Amsterdam, the Netherlands) technology was used for gene expression analyses by quantitative reverse transcription polymerase chain reaction (qRT-PCR, performed by Quintiles/Expression Analysis, Durham, NC)89. Standard TaqManTM Assays (Applied Biosystems/ThermoFisher Scientific, Foster City, CA) were used to assess the expression of 93 genes selected based on their selectivity and sensitivity to important hepatic receptors known to be modulated by environmental chemicals; importance in human hepatocyte functionality; and hepatotoxicity. […]

Sequence of Caspase-3 (Homo sapiens) (P42574 whole entry, looked up): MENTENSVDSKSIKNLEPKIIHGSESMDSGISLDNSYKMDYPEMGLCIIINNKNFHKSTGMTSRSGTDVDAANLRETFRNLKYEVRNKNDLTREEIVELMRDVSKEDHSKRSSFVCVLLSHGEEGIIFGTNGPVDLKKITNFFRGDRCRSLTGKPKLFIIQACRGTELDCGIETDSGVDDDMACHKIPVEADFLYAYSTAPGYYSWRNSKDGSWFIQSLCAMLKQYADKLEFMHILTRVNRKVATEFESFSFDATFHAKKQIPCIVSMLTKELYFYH

SMILES	outcome	AC50
Oc1cc(Cl)c(Cl)cc1Cl	inactive	–
Clc1cccc(Cl)c1Cl	inactive	–
O=C(N[C@H]1CN2CCC1CC2)c1ccc2c(c1)OCCO2	inactive	–
N#Cc1cccnc1	inactive	–
OCCN(CCO)CCO	inactive	–
CC(C)(C)c1ccccc1O	inactive	–
O=C(O)C1(c2ccc3c(c2)OC[C@H](Cc2ccc(-c4ccccc4)cc2)[C@H]3O)CCCC1	–	79 µM (active)
CN(C)C(=S)S	inactive	–
COc1ccccc1N	inactive	–
CC(C)O.CC(C)O.OCCN(CCO)CCO.OCCN(CCO)CCO.[Ti]	inactive	–
Oc1c(Cl)cc(Cl)cc1Cl	inactive	–
Cc1cc(C)cc(C)c1	inactive	–
Clc1cccc(Cl)c1	inactive	–
CCCCCCCCCCCCc1cccc(S(=O)(=O)O)c1	inactive	–
